Tau fluor counter: counter-screen for tau fibril formation inhibitors | actives 0.93% (n = 280,000) | Potency, µM (top dose mostly 57.7 µM) | AID 1463 | tau K18 P301L Alexa594 fluorescence, heparin fibrillization; also: nearly all actives have a fitted effect of over 55% in size
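Human tau K18 P301L (15 uM unlabeled, 0.24 uM Alexa 594-labeled) in 100 mM sodium acetate pH 7 with 20 uM heparin, 6 hr at 37 C. ThT 30 uM added, 1 hr ambient; Alexa 594 FP and total fluorescence read at 555/632 nm.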
Tau FP inhib: tau fibrillization inhibition (FP) | actives 0.39% (n = 280,000) | K18 P301L tau heparin fibrillization, Alexa594 FP, 6 h | P10636 | Potency, µM (series often up to 57.7 µM), hits mostly inhibitors; also: nearly all actives have a fitted effect of over 55% in size
Target sequence (P10636 561-689 P618L limits assumed): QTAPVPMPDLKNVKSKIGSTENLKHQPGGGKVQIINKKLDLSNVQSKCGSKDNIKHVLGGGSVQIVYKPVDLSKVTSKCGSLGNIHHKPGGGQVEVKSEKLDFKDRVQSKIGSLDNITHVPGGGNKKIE
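Human K18 P301L fragment (15 uM unlabeled plus 0.24 uM Alexa 594-labeled) in 100 mM sodium acetate pH 7 with compound, aggregation induced by 20 uM heparin for 6 hr at 37 C. ThT (30 uM) added for 1 hr, then Alexa 594 FP read.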
TRb SRC2 PPI: inhibitors of human thyroid hormone receptor beta-SRC2 interaction | actives 0.065% (n = 280,000) | Potency, µM (doses to about 106 µM), most hits filed as inhibitors | TRbeta-SRC2 peptide binding, fluorescence polarization; receptor liganded with 1 µM T3; also: nearly all actives have a fitted effect of over 50% in size
Target sequence (P10828 whole entry, looked up): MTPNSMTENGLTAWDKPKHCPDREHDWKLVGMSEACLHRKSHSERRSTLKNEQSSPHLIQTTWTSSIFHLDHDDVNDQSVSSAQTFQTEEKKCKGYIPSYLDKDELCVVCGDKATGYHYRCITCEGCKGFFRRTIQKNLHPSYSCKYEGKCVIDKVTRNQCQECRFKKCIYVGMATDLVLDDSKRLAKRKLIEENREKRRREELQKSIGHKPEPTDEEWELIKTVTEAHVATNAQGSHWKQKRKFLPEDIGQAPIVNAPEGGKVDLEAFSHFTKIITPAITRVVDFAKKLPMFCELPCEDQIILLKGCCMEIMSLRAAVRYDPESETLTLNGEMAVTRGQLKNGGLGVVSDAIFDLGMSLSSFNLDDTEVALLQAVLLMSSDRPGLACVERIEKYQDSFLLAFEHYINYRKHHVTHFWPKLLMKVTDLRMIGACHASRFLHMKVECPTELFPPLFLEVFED
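Decrease in fluorescence polarization of 20 nM Texas Red SRC2 coactivator peptide flagged inhibition of its binding to 0.6 uM TRb LBD; 1 uM T3 included, incubation 5 hr, ex 555/em 632 nm.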
Tau ThT inhib: tau fibrillization inhibition (ThT binding) | actives 2.1% (n = 270,000) | recombinant tau K18 P301L (four-repeat tau fragment), heparin-induced fibrillization, ThT fluorescence | AID 1460 | P10636 | Potency, µM (top dose mostly 57.4 µM), actives largely listed as inhibitors; also: nearly all actives have a fitted effect of over 55% in size
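In this qHTS, human K18 P301L tau is incubated with compound and heparin for 6 hr at 37 C, and Thioflavin T fluorescence then reports fibril load.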
TR SRC2 fluor cs: alters Texas Red total fluorescence, flagging assay interference. TRb/SRC2 Texas Red total fluorescence interference. Potency, µM (series often up to 106 µM). actives 0.29% (n = 280,000). AID 1479; active = well fitted curve in either direction with a large enough effect; inconclusive = small, poorly fitted or top-dose-only effect
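Flags fluorescent or light-absorbing compounds by total fluorescence, S + 2P, at 555 nm excitation and 632 nm emission. Mixture: 20 nM Texas Red SRC2 peptide, 0.6 uM human TRb LBD, 1 uM T3, 5% DMSO; compound exposure 5 h at ambient temperature.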
PNC assembly inh: inhibitors of perinucleolar compartment assembly. activity change (PNC), negative = inhibition, % at 10 µM. actives 3.1% (n = 140,000). PC3M PTB-GFP, PNC prevalence imaging, 16 h; hits give low values;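 active = readout at or below -70, meaning at least 70% loss of cells showing the perinucleolar compartment, a nuclear body marking cancer cells; inconclusive = readout between -30 and a set limit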
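PC3M cells stably expressing PTB-GFP, 750–1000 cells/well, treated 16 h at 37 °C with compound (23 nl of library stock), in duplicate. After paraformaldehyde fixation and Hoechst stain, imaged at 20x; PNC prevalence scored by image analysis.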
Numbers stand for hits; – = inactive; ? = inconclusive; · = no result shown; [ ] = remark or other dose. Compounds with a hit are over-represented: about 4.6% of the library has one in this group of screens. Unless noted, calls follow the shape of the dose curve; as a rule, active = well fitted curve in the direction sought with a large enough effect; inconclusive = small, poorly fitted or top-dose-only effect, or another doubt; inactive = no such curve, though single readings can be large; an effect the other way counts as inactive or inconclusive.

SMILES	Tau fluor counter	Tau FP inhib	TRb SRC2 PPI	Tau ThT inhib	TR SRC2 fluor cs	PNC assembly inh
COc1ccc(C2NC(=O)CS2)cc1 (stereo not given)	–	–	–	–	–	-100
O=C(NC(=S)Nc1cccc(Cl)c1N1CCOCC1)c1cccs1	–	–	–	–	–	·
Cc1cc(C)c2c(=O)n(CC(=O)NCCCN3CCOCC3)sc2n1	–	15.8µM	–	10µM	–	?
O=C(c1cc2ccccc2o1)n1nnc2ccccc21	–	–	–	–	–	–
COc1cc(NC(=O)Nc2cccc(-c3noc(C)n3)c2)cc(OC)c1OC	13µM[quencher]	–	–	?	–	·
CCOc1ccc2nc(N3C(=O)/C(=C/c4ccccc4)NC3=S)sc2c1	?	?	–	3.5µM	–	–
COc1ccc(CCNC(=O)CN(C)S(=O)(=O)c2ccc(Br)s2)cc1OC	–	–	–	–	–	-83
COc1cccc(NC(=S)NCc2ccc3c(c2)cc(C)n3C)c1	?	–	–	–	–	·
O=C(NC(Cc1c[nH]c2ccccc12)C(=O)O)c1cccs1 (stereo not given)	–	–	–	–	–	·
CCOC(=O)C1CCCN(c2ccc(NC(=O)c3snc4c(=O)[nH]cnc34)cc2)C1 (stereo not given)	–	–	–	2.8µM	–	–
O=C1C=C(N(CCO)Cc2ccccc2)c2ccccc2C1=O	–	?	?	13µM	–	·
COc1ccc(Oc2nccc(OC)c2C#N)cc1	–	–	–	–	–	–
CC(=O)/C(=C/c1ccc(N(C)C)cc1)C(=O)c1ccccc1	?	–	–	18µM	–	?
Oc1ccc(NCc2cccc(OCc3ccc(F)cc3)c2)cc1	?	?	11µM	22µM	–	·
O=C(CSc1nc2ncc(Cl)cc2[nH]1)N(Cc1ccccc1)C1CCS(=O)(=O)C1 (stereo not given)	–	–	–	–	–	·
CC1(C)Oc2ccc3ccc(=O)oc3c2/C(=C/Nc2cccc(O)c2)C1=O	?	–	–	?	–	·
CCC12CCCN3CCc4c(n(c5ccccc45)C(O)(C(=O)OC)C1)C32 (stereo not given)	?	?	–	18µM	–	·
O=C(NCCC1=CCCCC1)c1ccc2c(c1)N(Cc1ccccc1)C(=O)CS2	–	–	–	–	–	-84
COc1ccc(C2NC(=O)Cc3cc(OC)c(OC)cc32)cc1OC (stereo not given)	–	–	–	·	–	·
Oc1c(C=C2N=c3ccccc3=N2)sc(=S)n1C1CCCCC1	–	–	–	–	–	–
CCCNCC(O)COc1ccccc1C(=O)CCc1ccccc1 (stereo not given)	–	–	–	–	–	–
Cn1c(Cc2csc(N)n2)nnc1SCC(=O)NC1CCCCC1	–	–	–	–	–	?
CC(=O)Oc1c(C)cc(O)c2ccccc12	?	?	–	25µM	–	–
CC1=C(C#N)C(c2cccnc2)C2=C(N1)c1ccccc1C2=O (stereo not given)	–	–	–	?	–	·
Cc1ccccc1OCC1Cn2c(nc3c2c(=O)[nH]c(=O)n3C)O1 (stereo not given)	–	–	–	–	–	–
SMILES	Tau fluor counter	Tau FP inhib	TRb SRC2 PPI	Tau ThT inhib	TR SRC2 fluor cs	PNC assembly inh
CCCC/C=C/[C@H](c1ccccc1)[C@H](CO)Cc1ccc([N+](=O)[O-])cc1	·	·	–	·	–	·
CC1Cc2cc(-c3csc(NC(=O)Cc4cccs4)n3)ccc2N1S(C)(=O)=O (stereo not given)	?	–	–	–	–	-125
Cc1ccnc(NC(=S)NC(=O)c2cncc(Br)c2)c1	–	–	–	–	–	-100.0
CNC(=O)N(O)C1N(/N=C/c2cccnc2)C(=S)SC1(C)C (stereo not given)	–	–	–	–	–	·
O=S(=O)(c1ccccc1)N1CCC(O)(CSc2ccc(Cl)cc2)CC1	?	–	–	–	–	–
CC1=C(C#N)C(c2ccccc2)C2=C(N1)c1ccccc1C2=O (stereo not given)	25µM[quencher]	–	–	13µM	–	–
Oc1[nH]c2ccccc2c1N=NC(=S)NCCc1ccccc1	13µM[quencher]	?	–	14µM	–	–
O=C(CCNc1ccc(Cc2ccncc2)cc1)c1ccc([N+](=O)[O-])cc1	7.94µM[quencher]	–	–	10µM	–	·
Cc1c(NC(NC(=O)CC(C)C)C(Cl)(Cl)Cl)c(=O)n(-c2ccccc2)n1C (stereo not given)	–	–	–	–	–	·
COc1cc(NC(=O)Nc2ccc3c(c2)OCO3)cc(OC)c1OC	–	–	–	–	–	·
CC(=O)Nc1ccc(S(=O)(=O)Nc2ccc(C)c([N+](=O)[O-])c2)cc1	–	–	–	–	–	·
COc1ccc(-n2nnnc2-c2ccccc2)cc1	–	–	–	–	–	-83
CN(C)C(=O)CN(c1ccc2c(c1)OCO2)S(C)(=O)=O	–	–	–	–	–	-106
CCOC(=O)c1ccc(NC2SC(=O)N(Cc3cccc(C(=O)O)c3)C2=O)cc1 (stereo not given)	–	–	–	–	–	·
Cc1cc(C)c(NC(=S)NC(=O)c2c(Cl)c(C)nn2C)c([N+](=O)[O-])c1	–	–	–	–	–	?
CC(=O)NC1=NC(=O)/C(=C/c2cn(C(C)=O)nc2-c2ccccc2)S1	–	?	–	28.2µM	–	·
CCOC(=O)c1c(N)sc(C)c1-c1ccccc1	?	?	–	–	–	·
Cn1c(-c2ccccc2)c(C(=O)CC#N)c2ccccc21	–	–	–	–	–	·
CCN(CC)CC(O)COc1ccccc1C(=O)CCc1ccccc1 (stereo not given)	–	–	–	–	–	-86
COc1ccc(CN=C2NC(=O)CC(C(=O)Nc3cc(C)cc(C)c3)S2)cc1 (stereo not given)	–	–	–	?	–	-84
Cc1ccc(-c2nnc(SCC#N)n2N)cc1	–	–	–	–	–	-83
Oc1cccc(NC(=S)N=Nc2c(O)[nH]c3ccccc23)c1	?	–	–	10µM	?	·
CN(C)S(=O)(=O)c1ccc(C(=O)N2CCCC2c2nc3ccccc3s2)cc1 (stereo not given)	–	–	–	–	–	?
COc1ccccc1C(=O)NNC(=S)NC(=O)c1sc2ccccc2c1Cl	–	–	–	7.1µM	–	–
O=[N+]([O-])c1ccc(NCCCN2CCOCC2)c([N+](=O)[O-])c1	–	–	–	?	–	·
CC1(C)CC(=O)C=C(NCc2cccc(C(F)(F)F)c2)C1	–	–	–	–	–	·
COc1ccc(-c2cc(=O)[nH][nH]2)cc1	–	?	?	2.2µM	–	–
Cc1cc(C)c2c(=O)n(CC(=O)NCCCN3CCN(c4ccccc4F)CC3)sc2n1	–	?	–	14.1µM	–	–

Source: PubChem (National Center for Advancing Translational Sciences (NCATS))
